Measurements as given in PubChem BioAssay (EPA / NIEHS).
Calls of active or inactive are those of the source. Rule for the calls: active = hit-call score of the fitted dose curve at least 0.9, where 1 is the maximum; inactive = score below 0.9.

Assay: ATG_NRF2_ARE_CIS: Attagene CIS-FACTORIAL HepG2 Assay for human Nuclear Factor Erythroid 2 Related Factor 2 (NFR2) response to Antioxidant Response Elements (ARE) (AID 2282992)
Details: HepG2 Attagene ARE/NRF2 reporter, transcription factor activity; actives raise or lower the signal
Protocol: ATG_CIS is a cell-based, multiplexed-readout assay that uses HepG2, a human liver cell line, with measurements taken at 24 hours after chemical dosing in a 24-well plate.ATG_NRF2_ARE_CIS is one of 52 assay component(s) measured or calculated from the ATG_CIS assay. It is designed to make measurements of mRNA induction, a form of inducible reporter, as detected with fluorescence intensity signals by Reverse transcription polymerase chain reaction (RT-PCR) and Capillary electrophoresis technology.Data from the assay component ATG_NRF2_ARE_CIS was analyzed into 1 assay endpoint. This assay endpoint, ATG_NRF2_ARE_CIS, was analyzed with bidirectional fitting relative to DMSO as the negative control and baseline of activity. Using a type of inducible reporter, measures of mRNA for gain or loss-of-signal activity can be used to understand the reporter gene at the transcription factor-level as they relate to the gene NFE2L2. Furthermore, this assay endpoint can be referred to as a primary readout, because this assay has produced multiple assay endpoints where this one serves a reporter gene function. To generalize the intended target to other relatable targets, this assay endpoint is annotated to the dna binding intended target family, where the subfamily is basic leucine zipper.
Human liver HepG2 cells are transiently transfected with multiple reporter transcription units (MRTUs) in 6-well plates using FuGene 6 reagent (Roche; 3 ml FuGene/1 mg DNA). The MRTU constructs are regulated by a cis-regulating element (promoter). […] A major difference between the CIS and TRANS system is that in CIS activities of endogenous TFs are measured, whereas the TRANS assay evaluates changes in activities of exogenous, chimeric NR-Gal4 proteins. […] At the end of 24 hour incubation, total RNA was isolated using TriZol reagent (Invitrogen). The isolated RNA is then reverse-transcribed using oligo(dT) primer and Mo-MLV reverse transcriptase (Invitrogen) with DNAse I (Ambion) treatment for 30 min. The one-tenth of the produced cDNA was amplified by PCR using Taq DNA polymerase (Invitrogen) and two reporter sequence-specific primers. The PCR products were fluorescently labeled by primer extension with 6-arboxyfluorescein (6-FAM) 5'-labeled reporter sequence-specific primer (2 min at 95 C, 20 s at 68 C and 10 min at 72 C) and these products were digested with 5U of HpaI (New England Biolabs) for 2h at 37 C. The fragments were purified using Qiaquick PCR columns (Qiagen), analyzed on an ABI 3130xL genetic analyzer (Applied Biosystems) with peak positions identified by using a set of X-rhodamine (ROX)-labeled MapMarker1000 molecular weight standards (BioVentures). The raw capillary electrophoresis data was processed using Attagraph software (Attagene).

| SMILES | AC50 | outcome |
| --- | --- | --- |
| CC1(C)C(=O)N(Br)C(=O)N1Cl | 100 µM (active) | – |
| O=C[C@@H](O)[C@H](O)[C@H](O)CO | – | inactive |
| CC(C)=CCCC(C)CC=O (stereo not given) | – | inactive |
| NC(=O)NC1NC(=O)NC1=O (stereo not given) | – | inactive |
| CC[C@]12CCCN3CCc4c(n(c5ccccc45)[C@@](O)(C(=O)OC)C1)[C@@H]32 | – | inactive |
| CC(=O)O[C@]1(C(C)=O)CC[C@H]2[C@@H]3C[C@H](C)C4=CC(=O)CC[C@]4(C)[C@H]3CC[C@@]21C | 65.1 µM (active) | – |
| O=C[C@H](O)[C@H](O)[C@H](O)CO | – | inactive |
| O=C1CCCCCCCCCCCCCCO1 | 74.4 µM (active) | – |
| OCCOCCOCCOCCO | – | inactive |
| CC(C)(CO)[N+](=O)[O-] | – | inactive |
| CC(C)=CCC[C@](C)(O)[C@@H]1CC=C(C)CC1 | – | inactive |
| CC[Si](OC(C)=O)(OC(C)=O)OC(C)=O | – | inactive |
| CNC[C@H](O)c1cccc(O)c1 | – | inactive |
| Cc1ccc(C=O)s1 | – | inactive |
| CC(=O)OCC=Cc1ccccc1 | 34.9 µM (active) | – |
| C=CC(=O)NCOCC(C)C | 54.6 µM (active) | – |
| CC(CN1c2ccccc2Sc2ccccc21)N(C)C (stereo not given) | – | inactive |
| CC1=CCC2C(C1)C2(C)C (stereo not given) | 48.8 µM (active) | – |
| CN1Cc2c(N)cccc2C(c2ccccc2)C1 (stereo not given) | – | inactive |
| FC1(F)C(F)(F)C(F)(F)C2(F)C(F)(C1(F)F)C(F)(F)C(F)(F)C1(F)C(F)(F)C(F)(F)C(F)(F)C(F)(F)C12F (stereo not given) | – | inactive |

| SMILES | AC50 | outcome |
| --- | --- | --- |
| CC(C)C1CCC(O)CC1 (stereo not given) | – | inactive |
| C=CC(=O)OCCn1c(=O)n(CCOC(=O)C=C)c(=O)n(CCOC(=O)C=C)c1=O | 0.811 µM (active) | – |
| CC(C)=CCC[C@H](C)CC=O | – | inactive |
| CCN(CC)c1ccc(C(=C2C=CC(=[N+](CC)CC)C=C2)c2ccc(S(=O)(=O)O)cc2S(=O)(=O)[O-])cc1 | – | inactive |
| O=Cc1ccc(Cl)c([N+](=O)[O-])c1 | 179 µM (active) | – |
| O=C1c2ccccc2C(=O)N1SC1CCCCC1 | 65.4 µM (active) | – |
| Cc1c(Cl)c(=O)oc2cc(O)ccc12 | 78.5 µM (active) | – |
| Cc1ccc2n[nH]nc2c1 | – | inactive |
| O=Nc1ccc(Nc2ccccc2)cc1 | 7.16 µM (active) | – |
| CCC/C=C/C=O | 30.5 µM (active) | – |
| CC(CC(C)(C)C)CC(C)(C)CC(C)(C)C (stereo not given) | – | inactive |
| CCCCCCCCCCCCCCCC(=O)O | – | inactive |
| O=c1[nH]nnc2ccccc12 | – | inactive |
| S=C(S)NCCNC(=S)S | – | inactive |
| CSc1nnc(C(C)(C)C)c(=O)[nH]1 | – | inactive |
| CCCCCCC#CC(=O)OC | 21.6 µM (active) | – |
| Nc1cc(N)cc(C(=O)O)c1 | – | inactive |
| C=CC(=O)OCC(O)COc1ccccc1 (stereo not given) | 26.2 µM (active) | – |
| O=C1NC(=O)c2ccccc21 | – | inactive |
| CSc1nc(NC2CC2)nc(NC(C)(C)C)n1 | 12.1 µM (active) | – |
